A selection: hits, their analogues and other compounds. The true share with any hit is near 21%.
Pf growth 48h = Primary qHTS for delayed death inhibitors of the malarial parasite plastid, 48 hour incubation; Potency, µM (series often up to 28.7 µM), for inactives: at the top dose activity change, negative = inhibition, most hits filed as inhibitors; 310,000 tested, 5.9% active; P. falciparum luciferase growth in erythrocytes, 48 h; also: potency is read from the fitted curve at half-maximal effect; % is scaled to controls: 0 for no effect and ±100 for the full control effect
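First compound was added to culture medium, then infected red cells at 0.1% parasitemia and 2% hematocrit (final). After incubation at 37 C under 5% CO2, luciferase detection reagent was dispensed and light output recorded.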
Pf growth 96h = Primary qHTS for delayed death inhibitors of the malarial parasite plastid, 96 hour incubation. P. falciparum luciferase reporter growth, 96 h. Potency, µM (series often up to 28.7 µM), for inactives: top-dose activity change, negative = inhibition, usual class: inhibitors. 320,000 tested, 6.9% active. AID 504834, 2011; also: potency is read from the fitted curve at half-maximal effect; % is scaled to controls: 0 for no effect and ±100 for the full control effect
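Plates of compound plus infected erythrocytes (2% hematocrit, 0.05% parasitemia final) incubate 96 hours, 37 C, 5% CO2. Detection reagent added; reduced luminescence from the parasites' luciferase reporter flags inhibition.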
AMA1 RON2 block = qHTS for Inhibitors of AMA1-RON; Towards Development of Antimalarial Drug Lead: Primary Screen | Plasmodium falciparum AMA1 (3D7) - RON2 peptide interaction | AlphaScreen AMA1-biotinylated RON2 peptide binding | Potency, µM (top dose mostly 58.2 µM), for inactives: top-dose activity change, negative = inhibition, most hits filed as inhibitors | 360,000 tested, 0.2% active | AID 720542, 2013;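 also: potency is read from the fitted curve at half-maximal effect; 0% = vehicle wells and -100% = peptide control; nearly all actives have a fitted effect of over 45% in size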
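AMA1 (3D7) with his tag at 25 nM final met compounds first, then biotinylated RON2 peptide at 25 nM; detection used donor plus acceptor beads, 10 µg/mL apiece, read by AlphaScreen after 30 min at room temperature.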
Cycloheximide cs = Cycloheximide Counterscreen for Small Molecule Inhibitors of Shiga Toxin; 300,000 tested, 12% active; max response, %; cell reporter, cycloheximide protein synthesis inhibition counterscreen; AID 2314, 2010; in the data active = max response mostly above about 13%, no sharp cut-off; inactive = mostly below about 14%; also: read at 38.3 µM for the half of the compounds with a filed dose; 0% is about no effect
Shiga inhibitor = A qHTS for Small Molecule Inhibitors of Shiga Toxin | 290,000 tested, 9.2% active | Vero cells, Shiga toxin protein synthesis inhibition reporter | inhibition, % at 38.7 µM | AID 2315, 2010; in the data active = inhibition mostly above about 28%, no sharp cut-off; inactive = mostly below about 43%; also: 0% is about no effect
HCV inh = qHTS Assay for Inhibitors of Hepatitis C Virus (HCV). Huh7.5.1 HCVcc-Cre infection, luciferase reporter, 44 h. Potency, µM (highest dose often 41.8 µM), inactives show at the top dose activity change, negative = inhibition, most hits filed as inhibitors. 340,000 tested, 3.4% active. AID 651820, 2012; also: potency is read from the fitted curve at half-maximal effect; % is scaled to controls: 0 for no effect and ±100 for the full control effect
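Luciferase read-out (15 sec integration) after a 15 min room-temperature substrate step quantifies HCVcc-Cre infection. Cells, 1,000 per well, had compound added 4 h post-plating, then virus at ~0.5 moi, and were cultured 44 h.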
* = called active by the depositor; ? = inconclusive; nt = no result shown; + = active, no number; [ ] = dose if it differs, or a comment. Unless noted, calls follow the shape of the dose curve; as a rule, active = well fitted curve in the direction sought with a large enough effect; inconclusive = small, poorly fitted or top-dose-only effect, or another doubt; inactive = no such curve, though single readings can be large; an effect the other way counts as inactive or inconclusive.

SMILES	Pf growth 48h	Pf growth 96h	AMA1 RON2 block	Cycloheximide cs	Shiga inhibitor	HCV inh
O=C(CCCCCN1C(=O)[C@@H]2Cc3ccccc3CN2C1=O)Nc1ccccc1F	-20%	?	13%	10	11	?
Cc1cc(NS(=O)(=O)c2ccc(NC(=O)c3ccc([N+](=O)[O-])cc3)cc2)nc(C)n1	nt	nt	-7%	nt	nt	nt
O=C(/C=C/c1c(F)cccc1Cl)Nc1ccncc1	73%	-21%	-9%[11.6 µM]	61*	96*	-5%
O=C(NC(=S)NCCC1=CCCCC1)c1ccccc1Br	?	?	-27%	27*	9	1%
O=C(NC1CCCCC1)c1cc2nc3c(c(C(F)(F)F)n2n1)CCCC3	-66%	-19%[5.75 µM]	-2%	45*	79*	?
CCCc1cc(-c2[nH]ncc2-c2ccc(C(=O)OCC)o2)c(O)cc1O	6.6µM*	7%	-5%	-2	-15	?
CSc1oc(-c2ccccc2)nc1C(N)=O	32%	nt	1%	-1	23	14%
CCCCn1nnc(N(C(=O)c2cccs2)C(=O)c2cccs2)n1	47%	11%	9%	37*	86*	16%
CC1=CC(C)(C)NC(=S)N1c1cccc2cc(S(=O)(=O)O)ccc12	34%	35%	-6%	-3	-6	5%
S=C(N/N=C/c1ccc2ncccc2c1)Nc1cccnc1	-20%	-4%	79%	23*	66	0%
C[C@H](CO)N1C[C@H](C)[C@H](CN(C)C(=O)c2ccccc2)OCc2ccccc2-c2c(n(C)c3ccccc23)C1=O	nt	nt	-6%	nt	nt	nt
CC(=O)Nc1ccc(N=Nc2ccccc2)cc1[N+](=O)[O-]	nt	nt	?	nt	nt	-24%
O=C(/C=C/c1cccc(O)c1)c1cccnc1	6%	-18%	7%	11	19	7%
Cc1ccc(NC(=S)Nc2cc(C)on2)cc1	118%	156%	11%	48*	67*	-1%
O=C(CNC(=O)c1cccc(F)c1)N/N=C/c1cc(Br)ccc1OCc1ccccc1	?	11%	8%	5	9	?
COc1ccc(S(=O)(=O)N2CCCC2C(=O)n2nc(C)cc2C)cc1 (configuration not stated)	22%	?	2%	1	-8	-5%
CCc1ccc(C(=O)/C=C2\Sc3ccccc3NC2=O)cc1	69%	37%	91%	50*	88*	?
CN1C(=O)C(O)(c2nnc(-c3ccccc3)o2)c2ccccc21 (configuration not stated)	114%	25%	10%	19*	46	2%
CCOc1ccc(C(=O)OC2CCCN(C)C2)cc1 (configuration not stated)	-6%	10µM*	-1%	10	37	-2%
Cc1ccc(/C=N/NC(=O)c2cccnc2)o1	-7%	?	-11%	6	-8	21%
CCOc1ccc(C(=O)NCc2ccncc2)cc1	7%	4.1µM*	-8%	-3	-6	16%
Cc1cc(C(=O)Nc2ccc3c(c2)OCO3)no1	?	24%	-7%	8	10	14%
COc1ccc(CCNC(=O)c2ccc(NS(=O)(=O)c3ccc4[nH]c(=O)[nH]c4c3)cc2)cc1	?	5%	-1%	nt	nt	17%
COC(=O)c1ccc(S(=O)(=O)N2CCCN(Cc3ccc(F)cc3)CC2)n1C	-3%	16%	-3%	-3	5	11µM*
CN(C)CCCNC(=O)c1ccc(Cl)c(S(=O)(=O)N2CCCCCC2)c1	?	?	-8%	nt	nt	?
SMILES	Pf growth 48h	Pf growth 96h	AMA1 RON2 block	Cycloheximide cs	Shiga inhibitor	HCV inh
N#C/C(=C\C=C\c1ccccc1)C(=O)NCc1ccco1	?	15µM*	5%	20	38	7%
COc1ccccc1C(=O)NCC(=O)N/N=C/c1cn[nH]c1-c1ccccc1	-29%	76%	37%	-2	8	3%
CCn1c(SCc2c(F)cccc2Cl)nnc1-c1ccco1	-18%	nt	-2%	12*	34*	-27%
O=C(O)c1cc2c(o1)CCC/C2=N\O	18%	-2%	-3%	-7	-5	nt
CCCSC1=NN2CCCC(=O)N=C2S1	212%	71%	-11%	27*	93*	4%
Cc1ccsc1C(=O)NC(C)c1ccc2c(c1)OCO2 (configuration not stated)	9%	15%	0%	-2	-2	7%
O=C(NCC(=O)N1CCCC1)c1ccc(Cl)cc1	12%	-13%	6%	16*	27*	15%
O=C1c2ccccc2C(Nc2ccc(Cl)cn2)N1c1ccccn1 (configuration not stated)	12µM*	6%	0%	0	3	-17%
Cn1nc(-c2ccccc2)c2ncc(C(F)(F)F)cc21	23%	4%	9%	6	-17	?
O=C(NN=C(c1ccccc1)c1ccccn1)c1ccccc1	nt	nt	46%	nt	nt	2.5µM*
COC(=O)CSc1ncccc1-c1nc2ccccc2[nH]1	45%	?	4%	24*	+	20%
COC(=O)c1ccccc1NC(=O)CSc1nc2ccsc2c(=O)n1Cc1ccc(C(=O)O)cc1	nt	nt	-14%	nt	nt	nt
CCOC(=O)c1c(C)[nH]c(C)c1C(=O)COC(=O)Cc1ccc(OC)c(OC)c1	nt	nt	8%	nt	nt	-7%
COc1ccc(C2CC(=O)C(C=NCCCN3CCOCC3)=C(O)C2)cc1 (configuration not stated)	11%	3.3µM*	5%	0	8	7%
CC(C)(C)c1ccc(/C=C2\SC(=O)N(CCNC(=O)c3cccc(S(=O)(=O)N4CCOCC4)c3)C2=O)cc1	-36%	-49%	-21%	69*	131*	?
COc1cc(-c2nnc(SCC(=O)c3ccc(C)cc3)o2)cc(OC)c1OC	1%	?	-5%	-1	11	?
COCCOc1cc(NC(=O)CS(=O)(=O)CC(=O)N(C)C)c(Cl)cc1Cl	0%	3%	-2%	2	-3	2%
CCSc1nc2c(c(=O)[nH]c(=O)n2C)n1C	-26%	-12%	1%	-2	8	13%
COc1ccc(S(=O)(=O)Nc2cc(C)nn2-c2ccccc2)cc1	nt	34%	0%	0	-14	-5%
O=C(O)COc1ccccc1/C=N/NC(=O)CSc1nc2ccccc2n1Cc1ccc(Cl)cc1	15µM*	?	6%	6	12	5%
CCCNC(=O)c1cn(CC)c2cc(N3CCN(C(=O)c4ccco4)CC3)c(F)cc2c1=O	?	3.3µM*	0%	2	-10	10µM*
CCOc1cc(C(=O)Nc2cccc3ncccc23)cc(OCC)c1OCC	nt	15µM*	-3%	2	-3	-6%
Cc1cc2c(c(=O)n1Cc1cccnc1)C(c1ccccc1)C(C#N)=C(N)O2 (configuration not stated)	?	3%	4%	-1	-9	-6%
O=C(CSc1ncn(-c2ccccc2)n1)Nc1ccc(Br)cn1	13%	?	13%	3	-3	18%
